These results are taken from PubChem BioAssay.

Values joined by “and” are separate entries in the source; they are usually repeats but may differ in a detail not shown here. Equal entries are not always repeated. Active and inactive are the calls of the source.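 Rule for the calls, unless noted: active = z-score of at least 1.8 in each of two replicates, scored against plate mean and spread of sample wells; inactive = the rest.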

Test [1] can be described thus: P. berghei load reduction in hepatocytes – cell-based, HepG2, luciferase luminescence, HepG2 viability, primary screen (AID 624349; in the data active = parasite load remaining mostly below about 12%, no sharp cut-off; inactive = mostly above about 10%;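 note: 100% = mean of DMSO negative control wells on the same plate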). The following applies: P. berghei liver stage in HepG2, luciferase luminescence, concentration not given here; parasite load remaining: stronger effect = lower value; viability: measured here: HepG2 viability without parasites.
Test [2] is described as follows: stimulators of insulin release from INS-1E, primary screen, cell-based, 5 mM glucose, NPC library (AID 1117329;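 active = compound raises insulin release from rat beta cells at 5 mM glucose, no numeric limit stated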). The conditions noted are these: rat INS-1E insulin secretion, at 10 µM, stronger effect = higher value.
The nature of test [3]: growth inhibition of GSK3B-pretreated HCT116 cells – cell-based, CellTiter-Glo, 0.2 to 20 µM (AID 1117336;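 active = compounds lowering colon cancer cell viability after pretreatment blocking the GSK3B kinase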). The conditions noted are these: HCT116 viability after GSK3B inhibitor, at 20 µM, stronger effect = higher value. On the technique in general: In ATP-based viability assays light output follows the ATP content of the culture.
Test [4] is described as follows: inhibition of endothelial tube formation, primary screen, imaging, VEGF stimulated, CD31 staining, tube area, NPC library (AID 1117340;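 active = compound that reduces growth-factor-driven endothelial tube area in a mixed cell culture, no cutoff stated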). The following applies: VEGF-stimulated ADSC/ECFC co-culture, at 10 µM, stronger effect = higher value.
A short description of test [5]: GLP1 release stimulators, primary, NCI-H716, NPC library (AID 1117341;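 active = compound raises GLP1 secretion from the human gut endocrine cells, with no numeric limit stated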). The conditions noted are these: NCI-H716 cells, at 10 µM, stronger effect = higher value.
Test [6] can be described thus: HCT116 colon cancer cell growth inhibition, primary screen, CellTiter-Glo luminescence, NPC library (AID 1117342;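 active = compounds that lower survival of HCT116 colon cancer cells in the luminescence readout, no numeric limit stated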). The following applies: at 20 µM (top of the series).
A short description of test [7]: reduced SW480 viability measured with CellTiter-Glo, NPC library, primary (AID 1117343;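 active = compounds that lower viability of the colon cancer cells in the luminescence readout, with no numeric limit stated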). The following applies: CellTiter-Glo luminescence; at 20 µM (top of the series) unless noted.
A short description of test [8]: NPC library primary testing for decreased DLD-1 cell viability via CellTiter-Glo (AID 1117346;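 active = compounds that lower survival of DLD-1 colon cancer cells in the luminescence readout, no cutoff given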). The conditions noted are these: DLD-1 viability, CellTiter-Glo luminescence; at 20 µM (top of the series).
Test [9] has as its target 6-phosphogluconate dehydrogenase, decarboxylating (Homo sapiens) (UniProt P52209). Briefly: inhibition of human phosphogluconate dehydrogenase – biochemical, recombinant enzyme, NADPH absorbance, primary screen (AID 1159550;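 active = at least 20% inhibition of 6-phosphogluconate dehydrogenase activity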). The conditions noted are these: recombinant 6PGD, NADPH absorbance 341 nm; at 10 µM; stronger effect = higher value.
Test [10] can be described thus: modulation of C. elegans fzo-1 (AID 1259413; call rule not given here;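 note: fzo-1 mutant C. elegans worms in liquid wells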). The following applies: C. elegans fzo-1 modulator screen, mean read-out; stronger effect = higher value.
The nature of test [11]: viability loss with induced miR-34 in A549 – imaging, A549 dox-inducible miR-34, nuclei and caspase counts, primary screen (AID 1347080;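 active = compounds whose cell count with miR-34 switched on is under 0.7 times the count with it off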). The following applies: A549 miR-34 inducible, Hoechst nuclei count, 48 h.
Test [12] is described as follows: MELAS cybrid and Rieske KO viability enhancers – cell-based, MELAS cybrids, Rieske KO mouse fibroblasts, CellTiter-Glo, primary screen (AID 1508586;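 active = mean z-score across replicates of 1.96 or higher in either the MELAS or the Rieske mutant cell line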;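 note: z relative to plate mean and SD of compound and empty wells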). The following applies: low glucose.
Test [13] has as its target NAD(+) hydrolase SARM1 (Homo sapiens) (UniProt Q6SZW1). Briefly: blocking NAD cleavage by SARM1 SAM-TIR – cell lysate, NAD-Glo luminescence (AID 1508614;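 active = compound whose remaining NAD level is above about 45 nM, limit read from the data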;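 note: higher remaining NAD means stronger inhibition of SARM1 NADase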). The following applies: SAM-TIR HEK293T lysate NADase, at 1 µM, stronger effect = higher value.
Test [14] concerns the target Mitogen-activated protein kinase 7 (Homo sapiens) (UniProt Q13164). As to the kind of experiment: Gal4-ERK5 driven luciferase induction – cell-based, HTS, primary screen (AID 1508626;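 active = luciferase signal above three times the same-plate solvent-only control wells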;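 note: luciferase driven by Gal4-ERK5 fusion binding five Gal4 sites before minimal TATA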). The following applies: HeLa Gal4-ERK5 transactivation, 18 h, at 5 µM, stronger effect = higher value.
A short description of test [15]: galactose survival enhancers in mitochondrial complex I cybrids – cell-based, galactose medium, ATP luminescence, primary screen (AID 1645843).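 Note: positive z means more ATP and so rescue of galactose-driven cybrid death.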 The following applies: complex I mutant cybrid cells, 72 h, stronger effect = higher value.
Test [16] is described as follows: compounds altering viability of human ES cells (AID 493140; call rule not given here;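 note: cells exposed to compounds for four days before counting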). The conditions noted are these: human embryonic stem cell survival screen; stronger effect = higher value.
Test [17] in a line: EMT-state selective cytotoxicity in co-culture – imaging, PC-3E GFP, TEM4-18 mCherry, primary screen (AID 1345086;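 active = compounds killing one labelled cell type while sparing the other, by normalised counts and ratio limits, not self-fluorescent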;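 note: cells exposed to compound for 72 h before imaging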;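 for red/green cell ratio (normalised): normalised mesenchymal count divided by normalised epithelial count so high means epithelial killing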). The following applies: PC-3E GFP / TEM4-18 mCherry co-culture, imaging cell counts, at 1 µM.
The mark [18] stands for this setting: MELAS cybrid survival, CellTiter-Glo 48 h, stronger effect = higher value.
Where [19] appears, read: Rieske KO mouse fibroblast survival, CellTiter-Glo 72 h.

Sequence of 6-phosphogluconate dehydrogenase, decarboxylating (Homo sapiens) (P52209 whole entry, looked up): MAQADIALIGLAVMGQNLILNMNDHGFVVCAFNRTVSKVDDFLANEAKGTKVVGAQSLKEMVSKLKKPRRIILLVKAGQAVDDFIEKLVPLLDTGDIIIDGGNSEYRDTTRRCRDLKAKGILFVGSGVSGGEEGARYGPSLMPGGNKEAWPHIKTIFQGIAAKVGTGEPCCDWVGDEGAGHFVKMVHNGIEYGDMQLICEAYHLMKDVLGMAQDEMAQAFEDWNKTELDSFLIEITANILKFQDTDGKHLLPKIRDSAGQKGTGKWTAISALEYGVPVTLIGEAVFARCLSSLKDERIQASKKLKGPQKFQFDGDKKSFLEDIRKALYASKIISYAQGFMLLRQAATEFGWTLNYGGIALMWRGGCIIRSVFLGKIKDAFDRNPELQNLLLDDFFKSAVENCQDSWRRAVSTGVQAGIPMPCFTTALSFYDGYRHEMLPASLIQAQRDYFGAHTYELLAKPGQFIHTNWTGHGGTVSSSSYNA
Sequence of Mitogen-activated protein kinase 7 (Homo sapiens) (Q13164 whole entry, looked up, the tested form may be a part): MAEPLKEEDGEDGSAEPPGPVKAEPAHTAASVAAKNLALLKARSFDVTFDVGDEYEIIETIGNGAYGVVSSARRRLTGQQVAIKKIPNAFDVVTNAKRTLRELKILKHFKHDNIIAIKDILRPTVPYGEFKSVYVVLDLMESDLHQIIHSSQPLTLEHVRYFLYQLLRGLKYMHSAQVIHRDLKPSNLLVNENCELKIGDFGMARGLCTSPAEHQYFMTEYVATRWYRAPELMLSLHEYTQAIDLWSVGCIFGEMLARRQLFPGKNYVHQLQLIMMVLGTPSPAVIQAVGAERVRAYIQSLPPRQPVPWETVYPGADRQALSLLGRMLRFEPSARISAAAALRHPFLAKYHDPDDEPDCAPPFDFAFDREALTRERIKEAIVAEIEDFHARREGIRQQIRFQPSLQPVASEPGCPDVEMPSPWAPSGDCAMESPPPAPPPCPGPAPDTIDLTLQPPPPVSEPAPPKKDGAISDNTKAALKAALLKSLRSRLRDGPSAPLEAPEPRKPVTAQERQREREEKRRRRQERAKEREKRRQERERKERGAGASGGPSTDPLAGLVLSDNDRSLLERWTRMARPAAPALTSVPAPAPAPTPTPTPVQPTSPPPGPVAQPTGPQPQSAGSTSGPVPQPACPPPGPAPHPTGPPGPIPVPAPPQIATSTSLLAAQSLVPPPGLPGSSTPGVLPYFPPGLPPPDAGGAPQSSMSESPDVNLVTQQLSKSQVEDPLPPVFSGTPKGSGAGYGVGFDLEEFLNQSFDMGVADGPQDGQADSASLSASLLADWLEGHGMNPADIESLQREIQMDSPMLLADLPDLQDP
Sequence of NAD(+) hydrolase SARM1 (Homo sapiens) (Q6SZW1 whole entry, looked up, the tested form may be a part): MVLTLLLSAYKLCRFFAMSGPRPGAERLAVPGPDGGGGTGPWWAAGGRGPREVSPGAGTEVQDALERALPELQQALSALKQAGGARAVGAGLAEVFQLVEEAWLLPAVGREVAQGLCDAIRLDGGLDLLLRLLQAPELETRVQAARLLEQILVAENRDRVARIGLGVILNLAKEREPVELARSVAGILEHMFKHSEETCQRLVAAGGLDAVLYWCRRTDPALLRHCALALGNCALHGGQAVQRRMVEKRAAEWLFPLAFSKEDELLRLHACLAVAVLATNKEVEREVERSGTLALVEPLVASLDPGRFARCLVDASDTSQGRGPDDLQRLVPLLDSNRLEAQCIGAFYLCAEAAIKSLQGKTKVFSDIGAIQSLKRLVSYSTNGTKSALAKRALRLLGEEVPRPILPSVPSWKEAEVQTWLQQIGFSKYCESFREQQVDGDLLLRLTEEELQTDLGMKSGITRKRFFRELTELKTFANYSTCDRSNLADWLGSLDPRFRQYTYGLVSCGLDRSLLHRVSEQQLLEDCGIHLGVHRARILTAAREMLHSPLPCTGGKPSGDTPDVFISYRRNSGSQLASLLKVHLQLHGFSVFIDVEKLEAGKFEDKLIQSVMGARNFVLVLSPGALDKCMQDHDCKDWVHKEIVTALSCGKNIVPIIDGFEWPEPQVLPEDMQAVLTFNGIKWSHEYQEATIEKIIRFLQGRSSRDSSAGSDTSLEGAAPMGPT

As for `CN1[C@@H]2CC(OC(=O)[C@H](CO)c3ccccc3)C[C@H]1[C@@H]1O[C@@H]12` (some centres undefined), in [1], the parasite load remaining is 98.9% (inactive) and 107% (inactive) and 26.7% (inactive). For the same compound, the viability in [1] is 102% and 73.5% and 68.5%. In test [2], the insulin secretion stimulation is 0.9% (inactive). Also, the viability decrease in [3] is 1% (inactive). Moreover, the tube area decrease in test [4] is -4.7% (inactive). Besides, the GLP1 secretion stimulation in test [5] was 2.4% (inactive). Also, the inhibition of viability in test [6] was -0.5% (inactive). Besides, the viability decrease (inhibition) was -5.7% (inactive) in [7] and -0.6% (inactive) in test [8]. In addition, the inhibition in [9] was 6.42% (inactive). Also, the mean signal in test [10] was 252 (inactive). For the same compound, the fold change is 0.844 (inactive) and 0.894 (inactive) and 0.852 (inactive) in test [11] (stronger effect = lower value, cell number ratio, induced over uninduced); 1.08 and 0.602 and 0.997 in test [11] (measured here: relative caspase fold change +Dox/-Dox). The cell count in [11] (measured here: total cells with miR-34 induction, stronger effect = lower value) was 8470 and 8340 and 9610; in test [11] (measured here: total cells without miR-34 induction) it was 10000 and 9330 and 11300. Also, the z-score in test [12] (setting [18]) was -0.375 (inactive) and 0.309 (inactive); in test [12] (setting [19]) it was -0.839 and -0.133; in [15], -0.01 (inactive) and 0.315 (inactive). Besides, the remaining NAD in test [13] was 10 nM (inactive). Moreover, the luciferase signal in test [14] was 88 AU (inactive).
`COc1cc(OC)c2oc(-c3ccc(OC)c(OC)c3)c(O)c(=O)c2c1`: the inhibition in test [9] is -1.17% (inactive).
For `O=C(NCC1CCCCN1)c1cc(OCC(F)(F)F)ccc1OCC(F)(F)F` (centres undefined), in test [16], the survival was 2.25 (inactive). Also, the parasite load remaining in [1] was -2.69% (inactive) and 85.7% (inactive) and 46.8% (inactive). Also, the viability in test [1] was 26.8% and 98.2% and 100%. Further, the insulin secretion stimulation in test [2] was 3.7% (inactive). Moreover, the viability decrease in test [3] was -3.9% (inactive). Moreover, the tube area decrease in test [4] is -3.2% (inactive). In test [5], the GLP1 secretion stimulation is 1.7% (inactive). In addition, the inhibition of viability in test [6] was 21.7% (inactive). The viability decrease (inhibition) in [7] is 1.6% (inactive); in [8], -7.6% (inactive). The mean signal in test [10] was 257 (inactive). Besides, the z-score is -0.524 (inactive) and 0.18 (inactive) in test [12] (setting [18]); 0.614 and 0.91 in [12] (setting [19]); -1.51 (inactive) and -0.39 (inactive) and 0.37 (inactive) in [15]. Further, the luciferase signal in test [14] is 68 AU (inactive).
Regarding `Cc1ccc(/C(=C\CN2CCCC2)c2ccccn2)cc1`, in test [16], the survival is 11.5 (inactive). For the same compound, the insulin secretion stimulation in test [2] is 24% (active). Moreover, in [3], the viability decrease was -2.3% (inactive). The tube area decrease in test [4] was -2.9% (inactive). Further, the GLP1 secretion stimulation in test [5] was -2.1% (inactive). Moreover, the inhibition of viability in test [6] is -50.9% (inactive). In addition, the viability decrease (inhibition) is 6.5% (active) in test [7] and -45.1% (inactive) in test [8]. For the same compound, in test [9], the inhibition was 2.89% (inactive). The red/green cell ratio (normalised) in test [17] (actives lie on both sides, counts scaled to control wells, 1 = unselective) is 1.28 (inactive). Besides, the normalised cell number in [17] (measured here: epithelial PC-3E GFP cell survival) was 0.94; in test [17] (measured here: mesenchymal TEM4-18 mCherry cell survival) it was 1.2. The z-score in test [12] (setting [18]) is 0.293 (inactive) and -0.295 (inactive); in test [12] (setting [19]) it was 0.187 and -0.783; in test [15] it was -0.245 (inactive) and -0.1 (inactive) and 0.365 (inactive). In addition, the remaining NAD in test [13] was 10 nM (inactive). The luciferase signal in test [14] was 152 AU (inactive).
For `CCC1(C2OC(C3OC(O)(CO)C(C)CC3C)CC2C)CCC(C2(C)CCC3(CC(O)C(C)C(C(C)C(OC)C(C)C(=O)O)O3)O2)O1` (centres undefined), in [9], the inhibition is 3.18% (inactive).

The viability is a read-out of living cells in per cent, often relative to untreated cells. One may read the inhibition as the relative decrease from the control value, in per cent.
